Assay results from PubChem BioAssay AID504387 (National Center for Advancing Translational Sciences (NCATS), 2011).
The source made the active and inactive calls. How the calls were made is not given here.

Molecular target: Thyrotropin receptor (Homo sapiens) (UniProt P16473)
Assay: Concentration-response assay for antagonists of the thyroid stimulating hormone receptor: ELISA activity detection
Details: HEK293-TSHR, TSH-induced cAMP, ELISA chemiluminescence
Text: TSH is an alpha/beta heterodimeric glycoprotein hormone secreted from the anterior pituitary gland which belongs to the glycoprotein hormone family. The actions of TSH are mediated by a seven-transmembrane receptor, which upon TSH binding couples preferentially to the G-alpha (s) protein (Gs), resulting in activation of adenylate cyclase and increase in cyclic adenosine 3', 5' monophosphate (cAMP). The TSH receptor (THSR) is mainly expressed in thyroid follicular cells and regulates their growth and function. This cell based assay was conducted on a TSHR transfected HEK 293 cell line, measuring cAMP stimulation using antibody-based Homogeneous Time Resolved Fluorescence (HTRF). Our goal is to identify small molecules that will inhibit (antagonize) the thyroid-stimulating hormone receptor (TSHR), a member of the 7 transmembrane-spanning receptor (7TMR) family of cell surface receptors. TSHR-mediated hyperthyroidism is important in thyroid pathology. The development of small molecule antagonists of TSHR may lead to therapeutic approaches for TSHR-mediated hyperthyroidism caused by constitutively activating mutations or stimulating auto-antibodies associated with Graves' disease. Graves' disease is the leading cause of hyperthyroidism and is caused by autoantibodies that stimulate TSHR (TsAbs) causing thyroid growth and unregulated overproduction of thyroid hormones and existing treatments have liabilities (agranulocytosis). In addition, TSHRs are known to be expressed in multiple extrathyroidal tissues including bone, brain, kidney, testis, fat and cells of the immune system but the role of the TSHR in these tissues is not clear. Therefore, TSHR antagonists/inverse agonists could be used as probes of extrathyroidal TSHR function. Finally, TSHR inverse agonists, which are a subclass of antagonists that inhibit agonist-independent (or basal or constitutive) TSHR signaling, could be used to inhibit TSH-independent signaling in patients with recurrent or metastatic thyroid cancer who are receiving thyroid hormone to suppress TSH. A confirmatory assay of TSHR antagonists was conducted on a HEK 293 cell line stably expressing the TSHR, using an orthogonal detection technology to measure cAMP stimulation: an ELISA based cAMP competition assay using cAMP-Screen Direct System (Applied Biosystems, Foster City, CA).
Transiently transfected HEK-EM 293 cells or cells stably expressing TSHRs were seeded into 96-well plates at a density of 7 x10^4 cells per well in DMEM containing 10% FBS. Cells were cultured for 24 h before incubation for 20 min in HBSS/10 mM HEPES (pH 7.4). To determine the effect of the compound on TSH induced TSHR activity, cells were incubated for 20 min with the compound in HBSS/HEPES without IBMX and subsequently for 40 min with bovine TSH (Sigma) and the compound in HBSS/HEPES supplemented with 1 mM IBMX at 37 C. The levels of cAMP in cells incubated in HBSS/HEPES without IBMX were subtracted in all experiments. After aspiration of the incubation medium, cells were lysed using lysis buffer of the cAMP-Screen Direct system (Applied Biosystems, Foster City, CA). The cAMP content of the cell lysate was determined using the method described in the manufacturer's protocol. The chemiluminescence signal was measured in a VICTOR3 V 1420 multilabel counter (PerkinElmer, Norwalk, CT). The potencies (EC50 and IC50) of the ligands were obtained from dose-response curves by data analysis with GraphPad Prism 4 for Windows.

Thyrotropin receptor (Homo sapiens), sequence (P16473 whole entry, looked up): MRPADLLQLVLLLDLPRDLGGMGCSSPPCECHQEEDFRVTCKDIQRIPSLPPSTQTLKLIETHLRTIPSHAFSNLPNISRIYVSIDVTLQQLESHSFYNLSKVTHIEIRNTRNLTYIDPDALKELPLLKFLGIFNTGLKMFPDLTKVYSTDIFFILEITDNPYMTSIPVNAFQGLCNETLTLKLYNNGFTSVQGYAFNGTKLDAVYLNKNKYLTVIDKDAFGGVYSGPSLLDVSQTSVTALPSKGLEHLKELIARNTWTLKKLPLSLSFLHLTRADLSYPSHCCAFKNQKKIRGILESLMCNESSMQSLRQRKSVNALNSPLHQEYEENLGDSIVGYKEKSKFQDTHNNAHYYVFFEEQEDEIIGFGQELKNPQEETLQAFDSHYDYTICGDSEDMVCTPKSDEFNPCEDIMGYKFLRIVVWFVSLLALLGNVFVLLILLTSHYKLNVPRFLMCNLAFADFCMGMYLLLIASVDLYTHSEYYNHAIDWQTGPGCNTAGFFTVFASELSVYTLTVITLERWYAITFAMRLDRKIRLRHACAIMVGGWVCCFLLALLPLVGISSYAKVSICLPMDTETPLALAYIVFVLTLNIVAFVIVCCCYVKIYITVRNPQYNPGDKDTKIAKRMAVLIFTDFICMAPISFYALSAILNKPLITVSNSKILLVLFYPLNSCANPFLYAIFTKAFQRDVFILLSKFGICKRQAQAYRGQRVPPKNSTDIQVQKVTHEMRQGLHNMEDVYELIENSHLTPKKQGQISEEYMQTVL

| SMILES | IC50 | outcome |
| --- | --- | --- |
| COc1ccc(C2Nc3ccccc3C(=O)N2Cc2cccs2)cc1COc1c(C)cccc1C (stereo unspecified) | 1000 nM (active) | – |
| COc1ccc(C2Nc3ccccc3C(=O)N2Cc2cccnc2)cc1COc1c(C)cccc1C (stereo unspecified) | 3500 nM (active) | – |
| COc1ccc(C2Nc3ccccc3C(=O)N2Cc2ccc(C)o2)cc1COc1c(C)cccc1C (stereo unspecified) | 2300 nM (active) | – |
| COc1ccc(C2Nc3ccccc3C(=O)N2Cc2ccco2)cc1COc1c(C)cc(NC(C)=O)cc1C (stereo unspecified) | 2300 nM (active) | – |
| COc1ccc(C2Nc3ccccc3C(=O)N2Cc2ccco2)cc1CSc1c(C)cccc1C (stereo unspecified) | 9900 nM (active) | – |
| COc1ccc(C2Nc3ccccc3C(=O)N2Cc2ccccc2)cc1COc1c(C)cccc1C (stereo unspecified) | – | inactive |
| CCc1cccc(CC)c1OCc1cc(C2Nc3ccccc3C(=O)N2Cc2ccco2)ccc1OC (stereo unspecified) | 22300 nM (active) | – |
| COc1ccc(C2Nc3cccc(O)c3C(=O)N2Cc2ccco2)cc1COc1c(C)cc(NC(C)=O)cc1C (stereo unspecified) | – | inactive |
| COc1ccc(C2Nc3ccccc3C(=O)N2Cc2ccccn2)cc1COc1c(C)cccc1C (stereo unspecified) | – | inactive |
| Cc1cccc(C)c1OCc1cccc(C2Nc3ccccc3C(=O)N2Cc2ccco2)c1 (stereo unspecified) | 1900 nM (active) | – |
| COc1ccc(C2Nc3ccccc3C(=O)N2Cc2ccco2)cc1COc1ccccc1C (stereo unspecified) | – | inactive |
